Source: PubChem BioAssay
The entries come from a sample that favours hits as a whole.
RORg inh: qHTS for inhibitors of ROR gamma transcriptional activity. Potency, µM (series often up to 53.6 µM), without a hit: top-dose activity change, negative = inhibition, hits mostly inhibitors. Nuclear receptor ROR-gamma (Mus musculus), P51450. Drosophila S2 Gal4-RORgamma UAS-luciferase reporter, 20 h. 5.4% of 310,000 active. AID 2551, 2010; further: potency means the concentration at half of the fitted maximal effect; on the % scale 0 is the no-effect control and ±100 the full control effect; nearly all actives have a fitted effect of over 60% in size
Target sequence (P51450 whole entry, looked up, the tested form may be a part): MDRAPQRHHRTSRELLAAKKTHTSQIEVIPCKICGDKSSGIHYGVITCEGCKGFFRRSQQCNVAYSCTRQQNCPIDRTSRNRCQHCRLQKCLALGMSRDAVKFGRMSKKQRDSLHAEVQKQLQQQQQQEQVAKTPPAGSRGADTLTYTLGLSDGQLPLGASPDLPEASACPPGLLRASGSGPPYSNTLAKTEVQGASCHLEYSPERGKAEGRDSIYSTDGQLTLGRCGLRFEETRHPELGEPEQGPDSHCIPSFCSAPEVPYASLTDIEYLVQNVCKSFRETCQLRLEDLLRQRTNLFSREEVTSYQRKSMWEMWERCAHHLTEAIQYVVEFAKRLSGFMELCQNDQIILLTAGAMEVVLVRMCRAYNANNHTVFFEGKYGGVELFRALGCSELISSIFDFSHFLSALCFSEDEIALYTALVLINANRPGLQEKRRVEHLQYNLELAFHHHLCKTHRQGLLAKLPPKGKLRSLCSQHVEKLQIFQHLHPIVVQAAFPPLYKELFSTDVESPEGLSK
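ROR gamma transcriptional activity was tracked as Gal4-UAS luciferase output in stably transfected Drosophila Schneider cells, with compound added 1 hr before 700 uM copper sulfate induction and a 20 hr ambient-temperature incubation.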
Giardia killer: Small Molecules that selectively kill Giardia lamblia: qHTS. Giardia lamblia trophozoite viability. 0.15% of 340,000 active. activity change, % at 7.66 µM, hits read low; in the data active means activity change below about -80%; inconclusive means between about -30% and that limit;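 further: parasites exposed to compound for two days anaerobically before the ATP read; on the % scale 0 is the no-effect control and ±100 the full control effect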
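Each well holds 100 Giardia trophozoites and compound. After two days (48 hrs) at 37 deg C in anaerobic conditions, ATP is quantified by luminescence.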
Gal4-VP16 FLuc: VP16 counterscreen qHTS for inhibitors of ROR gamma transcriptional activity; Drosophila S2 Gal4-VP16 UAS-luciferase, luminescence, 20 h; 3.5% of 310,000 active; Potency, µM (top dose mostly 53.6 µM), for the others: at the top dose activity, negative = inhibition, usual class: inhibitors;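 further: Gal4-VP16 expression switched on by copper sulfate through the metallothionein promoter; potency means the concentration at half of the fitted maximal effect; on the % scale 0 is the no-effect control and ±100 the full control effect; nearly all actives have a fitted effect of over 50% in size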
a7 integrin act: qHTS for Activators of Integrin-Mediated Alleviation for Muscular Dystrophy; alpha7betagal myoblasts, beta-gal FDG fluorescence, 48 h; Potency, µM (doses to about 38.3 µM), for the others: at the highest dose activation, hits mostly activators; 0.064% of 350,000 active; AID 624291, 2012;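 further: potency means the concentration at half of the fitted maximal effect; 100% = response of the positive control SU9516; nearly all actives have a fitted effect of over 60% in size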
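Alpha7betagal+/- myoblasts (passage 13) were plated 16-24 hr, then exposed to compounds (1:260 dilution of DMSO stock) for 48 hours at 37C. After MPER lysis, β-galactosidase reporter activity was read as FDG fluorescence (ex 480/em 540) after 30 minutes.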
ERG-DNA inh: qHTS for Small Molecule Inhibitors of the ERG Ets/DNA interaction; Transcriptional regulator ERG (Homo sapiens), P11308; Potency, µM (series often up to 76.9 µM), for inactives: at the highest dose FP activity, negative = inhibition, most hits filed as inhibitors; 0.028% of 370,000 active; fluorescence polarization, His-ERG Ets domain / labelled DNA; active means well fitted inhibition curve with a large enough effect in the polarisation, with a control signal flat; inconclusive means small, poorly fitted or top-dose-only effect, or effect the other way, or a change in a side signal; inactive means no such curve, though single readings can be large or run the other way; the % refers to the polarisation;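 further: polarization taken with two DNA probes labelled with fluorescein and Texas red; potency means the concentration at half of the fitted maximal effect; % of control where 0% means no effect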
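His-tagged ERG Ets domain (1 uM in the protein solution; 300mM KCl, 50mM Tris-HCl, 1mM EDTA, 1mM DTT, pH 7.5) received compound, then a probe mix of 5 nM fluorescein-DNA and 100nM Texas-615-DNA. Fluorescence polarization was read for both dyes.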
Numbers without * were called inactive; ? = inconclusive; . = no result shown; [ ] = another dose, or the depositor's remark. Unless noted, the call rests on the fitted dose curve; in most records, active means well fitted curve in the direction sought with a large enough effect; inconclusive means small, poorly fitted or top-dose-only effect, or another doubt; inactive means no such curve, though single readings can be large; an effect the other way counts as inactive or inconclusive.

SMILES | RORg inh | Giardia killer | Gal4-VP16 FLuc | a7 integrin act | ERG-DNA inh
CN1CCN(NC(=O)COc2cccc(C(F)(F)F)c2)CC1 | -1.7% | ? | -1.9% | -7.5% | -1.2%
CC1=C(C(=O)Nc2ccc(Cl)cc2)C2(CCCCC2)C(C(N)=O)C(=S)N1 (centres undefined) | -13.2% | . | 0.3% | . | .
O=C1C[C@@H](O)[C@@H](O)[C@H]2[C@@H]3C(=O)N(c4cccc(Oc5ccccc5)c4)C(=O)[C@@H]3CC[C@H]12 | 7.5%[10 µM] | . | -2.8%[10 µM] | . | .
Cc1cccc(OCC(=O)Nc2ccncc2)c1C | ? | 2.8 | 3.16µM* | -36.5% | 3.4%
COc1cccc(C(=S)N2CCCC2)c1OC | ? | -0.5 | 0.0794µM* | ? | 1.1%
CCOc1ccc(NC(=O)c2ccc(NC(=S)NC3CCCCC3)cc2)cc1 | -44.7% | 1.0 | ? | -39.6% | 9.2%
Cc1ccc(CCC(=O)Nc2nccs2)o1 | -0.9% | 20.6 | 28.2µM* | 19.4% | .
O=C(Nc1cccc(Br)c1)c1cc(S(=O)(=O)N2CCCCC2)c[nH]1 | . | . | . | . | 0.0%
COc1cc(C(=O)NC(c2ccc(Cl)cc2)c2cc(Cl)c3cccnc3c2O)cc(OC)c1OC (centres undefined) | . | . | . | . | -6.6%
COc1ccc([C@H]2C[C@H](O)[C@@H](n3cc(-c4ccc(F)cc4)nn3)CN2Cc2cccs2)cc1 | . | . | . | -43.4% | .
Cc1ccc(O)c(C(=O)CC(=O)c2ccc(C(C)(C)C)cc2)c1 | 5.62µM* | 9.2 | 5.01µM* | -0.9% | -7.5%
CCOC(=O)c1c(NC(=O)C(C)Sc2cn(CCNC(=O)c3ccc(OC)cc3)c3ccccc23)sc2c1CCC2 (centres undefined) | . | . | . | . | 9.2%
COc1cccc(C(=O)C(=O)c2cccc(OC)c2OC)c1OC | . | -3.6 | . | -21.6% | 27.4%
CCCn1c(C(C)Nc2nc(-c3ccc(C)cc3)cs2)nc2cc(Cl)c(Cl)cc21 (centres undefined) | 11.2µM* | 17.5 | -8.5% | -1.1% | 12.5%
Oc1[nH]c2ccccc2c1N=NC(=S)NCCc1ccccc1 | 4.47µM* | -29.2 | 3.16µM* | -31.3% | 5.7%
Cc1ccn2cc(-c3cccc(NC(=O)C(C)C)c3)nc2c1 | 3.98µM* | -25.5 | ? | ? | 10.7%
O=C(NC(=S)N1CCOCC1)C12CCC3CC(CC(C3)C1)C2 | 1.26µM* | 10.4 | 1.78µM* | 41.6% | 9.7%
O=C(NC(=S)N1CCN(C/C=C/c2ccccc2)CC1)c1ccco1 | 1.12µM* | 5.9 | 3.98µM* | -39.9% | -15.5%
COc1ccc(-n2nc(C(=O)N3CCCCC3)c3c4ccccc4n(C)c3c2=O)cc1Cl | . | . | . | . | 4.9%
c1ccc(C2Nc3ccccc3-c3nc4ccccc4n32)cc1 (centres undefined) | -0.2% | -0.2 | 10.2% | 16.7% | -9.2%
O=c1cc[nH]c2c1ccc1cccnc12 | . | -6.1 | . | 2.5% | -0.1%
COc1ccc(-c2nc3n(c2C)Cc2ccccc2-3)cc1 | 11.2µM* | -14.7 | -13.1% | -6.7% | -4.6%
COC(=O)C1=C(C)N(Cc2ccccc2)C(=S)N[C@H]1c1ccc(Br)cc1 | 3.55µM* | 4.2 | 12.6µM* | 12.4% | -8.6%
O=C(Nc1ccccc1)Nc1cccc(Cl)c1Cl | ? | 14.2 | -1.3% | -18.9% | -4.1%
CCN1CCN(C(=O)c2ccc3c(=O)n(C4CCCC4)c(=S)[nH]c3c2)CC1 | 7.08µM* | 12.9 | 14.1µM* | -17.3% | -4.0%
SMILES | RORg inh | Giardia killer | Gal4-VP16 FLuc | a7 integrin act | ERG-DNA inh
CCCn1c(=S)[nH]c2cc(C(=O)N3CCN(C4CCCCC4)CC3)ccc2c1=O | 10µM* | -8.1 | -12.0% | -14.1% | -6.3%
COC(=O)c1ccccc1OCCCOc1ccc(C=O)cc1OC | 8.91µM* | -26.0 | 10µM* | -15.3% | 1.2%
Oc1ccc(Br)cc1-c1cc(-c2ccccc2Cl)[nH]n1 | 2.82µM* | 4.7 | -28.4% | -19.3% | -9.2%
CCc1ccc(OCC(=O)NC(=S)Nc2cccc(CO)c2)c(Br)c1 | 11.2µM* | 18.6 | 10µM* | 2.4% | .
Cc1cc(C(=O)CSc2nncs2)c(C)n1Cc1ccco1 | -31.4% | -8.7 | ? | 3.4% | 10.6%
COc1ccc(N2CCC(CNC(=S)Nc3cccc(OC)c3)C2)cc1 (centres undefined) | 3.16µM* | . | 5.62µM* | . | .
Cc1[nH]n(-c2ccccc2)c(=O)c1/C=N/O | 2.51µM* | -25.7 | 3.55µM* | 27.6% | .
